The values below come from PubChem BioAssay (Tox21).

Values joined by “and” are separate entries in the source; they are usually repeats but may differ in a detail not shown here. Equal values may be shown once. Results filed as inconclusive are left out. Some compounds were tested as several samples or in several runs, with calls that do not always agree. Active and inactive are the calls of the source. Calls come from the whole dose curve; as a rule, active = well fitted cell-killing curve with a large enough effect in the repeat runs; inconclusive = weak or mixed curves, or effect the other way; inactive = flat fitted curve, though single readings scatter.
% is set by controls: 0 for no effect and ±100 for the full control effect; potency is the fitted concentration of half-maximal effect.

The assay in a line: qHTS RealTime-Glo MT Cell Viability Assay in HEK293 cells - 40 hour (AID 1224874). Note: nearly all actives have a fitted effect of over 50% in size. As to conditions: RealTime-Glo luminescence; max response: active compounds read low. The source says:
U.S. Tox21 Program National Center for Advancing Translational Sciences [NCATS] NIH Chemical Genomics Center [NCGC] U.S. Environmental Protection Agency [EPA] National Institutes of Environmental Health Sciences [NIEHS] National Toxicology Program [NTP] U.S. Food and Drug Administration [FDA] Tox21 Assay Overview: Measure of cell viability is critical in the cell-base assay. Analysis of cell viability is necessary for the characterization of cell responses to cytotoxic drugs and environmental stress. A RealTime-Glo MT Cell Viability Assay to monitor cell viability in real time of continues cell culture during 40 hours of compound treatment was used to screen Tox21 10K library compounds in Hek293 cells. The RealTime-Glo MT Cell Viability Assay is a nonlytic, homogeneous, bioluminescent method to measure cell viability in real time using a simple, plate-based method. The assay involves adding NanoLuc luciferase and a cell-permeant prosubstrate to cells in culture. Viable cells reduce the proprietary prosubstrate to generate a substrate for NanoLuc luciferase. This substrate diffuses from cells into the surrounding culture medium, where it is rapidly used by the NanoLuc Enzyme to produce a luminescent signal. The signal correlates with the number of viable cells, making the assay well suited for cytotoxicity studies.
Tox21 Assay Protocol Summary: The mixture of Hek293 cell suspension and reagents were dispensed at 600cells/6 ul/well in 1536-well tissue culture treated black solid bottom plates using a Multidrop dispenser. After the assay plates were incubated at a 37 C/5% CO2 incubator for 5 hours, 23 nL of compounds dissolved in DMSO, positive and negative controls was transferred to the assay plate by a pintool work station. The plates were incubated at 37 C for 40 hours. The luminescence intensity were measured at 0h, 8h, 16h, 24h, 32h and 40h time points using ViewLux plate reader during compound treatment.
In general terms: qHTS replaces the single test concentration by a dilution series.
Take `CCOc1ccc(NC(=O)CC(C)O)cc1` (stereo not given): the max response was -0.988% (inactive) and -3.57% (inactive) and -1.9% (inactive).

Turning to `O=C(O)CCCCCCCC(=O)O`, the max response was 2.75% (inactive) and 4.95% (inactive) and 3.91% (inactive).

As for `O=C1CN(/N=C/c2ccc([N+](=O)[O-])o2)C(=O)N1`, the max response is -21.3% (inactive) and -17.7% (inactive).

On to `CNC[C@H](O)c1cccc(O)c1`, for which the max response was 8.72% (inactive) and 5.33% (inactive) and 3.68% (inactive).

Regarding `O=C(O)C(=O)O`, the max response was -1.98% (inactive) and 1.92% (inactive) and 0.465% (inactive).

Consider `C/C=C/c1ccc(OC)cc1`, for which the max response was -0.468% (inactive) [middle of 4 runs].

For `Nc1ccn([C@H]2CC[C@@H](CO)O2)c(=O)n1`, the max response was 5.91% (inactive) and 4.06% (inactive) and 6.95% (inactive).

Take `O=C(O)CCC(=O)O`: the max response was 9.17% (inactive) and -2.49% (inactive) and -2.75% (inactive).

Consider `OC(Cn1cncn1)(Cn1cncn1)c1ccc(F)cc1F`, for which the max response is 7.44% (inactive) and 0.305% (inactive) and 5.93% (inactive).

Turning to `NNC(=O)c1ccncc1`, the max response is 1.61% (inactive) and 0.145% (inactive) and 4.04% (inactive).

For the compound `CCCCCCCCCCCCCCCC(=O)O`, the max response is -14.7% (inactive) and -1.54% (inactive) and -1.33% (inactive).

`CC(C)[C@@H]1CC[C@@H](C)C[C@H]1O`: the max response is 3.82% (inactive) [middle of 5 runs].

In the case of `C1N2CN3CN1CN(C2)C3`, the max response was 5.73% (inactive) and 6.94% (inactive) and 0.249% (inactive).

With `O=C(O)c1cccc([N+](=O)[O-])c1`, the max response was -2.27% (inactive) and 9.34% (inactive) and 3.61% (inactive).

As for `Cc1cn([C@H]2C[C@H](N=[N+]=[N-])[C@@H](CO)O2)c(=O)[nH]c1=O`, the max response is -0.145% (inactive) and 3.87% (inactive) and 7.29% (inactive).

Take `O=c1cc[nH]c(=S)[nH]1`: the max response is 6.11% (inactive) and 3.88% (inactive) and 9.23% (inactive).

`CC(=O)OCC(COC(C)=O)OC(C)=O`: the max response is 1.3% (inactive) and 11.6% (inactive) and 13.6% (inactive).

Take `OCCc1ccccc1`: the max response was 6.34% (inactive) and 10.1% (inactive) and 6.75% (inactive).

For the compound `Nc1ccc(C(=O)O)cc1`, the max response is -12% (inactive) and -18.6% (inactive) and -17.3% (inactive).

Take `CC1(C)[C@@H]2CC[C@@]1(C)C(=O)C2`: the max response was 4.23% (inactive) and 1.62% (inactive) and -1.8% (inactive).

`CC(O)CN(CCN(CC(C)O)CC(C)O)CC(C)O` (stereo not given): the max response was 2.34% (inactive) and 10.6% (inactive) and -2.16% (inactive).

In the case of `CCCCOC(=O)CC(CC(=O)OCCCC)(OC(C)=O)C(=O)OCCCC`, the max response is -6.55% (inactive) and -23.8% (inactive) and -22.3% (inactive).

For the compound `c1ccc2[nH]ccc2c1`, the Potency was 2.15 µM (active); the max response is 8.38% (inactive) and -1.27% (inactive).

With `N=C(N)c1ccc(OCCCCCOc2ccc(C(=N)N)cc2)cc1`, the Potency is 9.73 µM (active) and 16.6 µM (active) and 21.3 µM (active).

As to `Cc1ccccc1C(OCCN(C)C)c1ccccc1` (stereo not given), the max response is -3.03% (inactive) and -20.7% (inactive) and -19.7% (inactive).

Turning to `CCCCC1C(=O)N(c2ccccc2)N(c2ccccc2)C1=O`, the max response is -7.32% (inactive) and -1.19% (inactive) and 8.39% (inactive).

In the case of `COc1c2occc2cc2ccc(=O)oc12`, the Potency was 21.9 µM (active) and the max response was -18.6% (inactive).

Regarding `O=C1NC(=O)c2ccccc21`, the max response is 3.82% (inactive) and -4.14% (inactive) and 5.86% (inactive).

Take `Nc1ccc(S(=O)(=O)c2ccc(N)cc2)cc1`: the max response was 3.77% (inactive) and -13.4% (inactive) and 9.1% (inactive).

As for `O=c1ccc2ccccc2o1`, the max response was -0.397% (inactive) and 6.44% (inactive) and 2.9% (inactive).

With `O=C(O)c1[nH]n(-c2ccc(S(=O)(=O)O)cc2)c(=O)c1N=Nc1ccc(S(=O)(=O)O)cc1`, the max response is -3.28% (inactive) and -13% (inactive) and 0.864% (inactive).

Consider `Cn1c(=O)c2[nH]cnc2n(C)c1=O`, for which the max response is 0.637% (inactive) and -1.08% (inactive) and -2.33% (inactive).

With `Cn1cc[nH]c1=S`, the max response is -1.38% (inactive) and 17.2% (inactive) and 3.37% (inactive).

As for `CC(C)(Oc1ccc(C2CC2(Cl)Cl)cc1)C(=O)O` (stereo not given), the max response was 2.51% (inactive) and 10.4% (inactive).

For the compound `O=C(O)c1cc(N=Nc2ccc(S(=O)(=O)Nc3ccccn3)cc2)ccc1O`, the max response is -2.85% (inactive) and -13.7% (inactive) and 1.5% (inactive).

In the case of `CCCC(O)C(CC)CO` (stereo not given), the max response was 0.318% (inactive) and 1.14% (inactive) and 0.567% (inactive).

Turning to `COc1ccc2[nH]cc(CCNC(C)=O)c2c1`, the max response was -2.36% (inactive) and -20% (inactive) and 4.03% (inactive).

On to `Cc1cc(=O)n(-c2ccccc2)n1C`, for which the max response is 5.11% (inactive) and 3.11% (inactive) and 1.5% (inactive).
